# Test results from the supplement of paper PMC3334620.
# The full ranking holds about 33,000 sequences; the median of “E-score (-0.5 to 0.5)” is about -0.04, and the highest 2% start at about 0.36. The sample holds the highest values, similar sequences and a random draw of the others, so the mix is not that of the screen.
# Molecular target: T1, Hmlalpha2 (UniProt P0CY09)
# T1 sequence: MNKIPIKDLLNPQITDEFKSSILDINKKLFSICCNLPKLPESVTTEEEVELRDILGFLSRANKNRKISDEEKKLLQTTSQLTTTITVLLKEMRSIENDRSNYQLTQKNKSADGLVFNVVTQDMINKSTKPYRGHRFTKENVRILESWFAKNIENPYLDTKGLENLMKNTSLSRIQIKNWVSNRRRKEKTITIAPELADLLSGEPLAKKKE
# Assay: PBM E-score (8-mer binding enrichment) (E-score (-0.5 to 0.5)); higher = stronger / more preferred TF binding
# Conditions: protein concentration: 200 nM; construct: GST-full length
# Summary of the method: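 Detection of bound protein used fluorescent anti-GST, with scans normalised by masliner. The proteins were GST-tagged yeast transcription factors applied at about 100-200 nM to universal all-10-mer Agilent arrays made double-stranded by primer extension. Each ungapped eight-base word, pooled with its reverse complement, was scored with an E-score from the Universal PBM Analysis Suite.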
row,Sequence,PBM E-score
1,CTTATACA,0.252
2,ATCTACTA,0.193
3,ATGACTCG,-0.0578
4,CTTTTGCA,0.105
5,ACCACCAG,-0.148
6,GTGCGTGA,0.192
7,AGAATGGG,-0.307
8,ACACGCCG,0.274
9,CGTTGTAC,0.278
10,CATCAACC,0.0266
11,AAACACGG,0.371
12,ATAGTGGC,-0.192
13,GCTGTGTA,0.437
14,ACGTTAAG,0.255
15,ACGTATTG,0.292
16,ACATGTCC,0.351
17,ATTGTACG,0.123
18,GCACACAA,0.155
19,TAATACAA,0.375
20,ACCCTTGC,-0.209
21,GCTTAGAA,-0.00669
22,CTACATAG,0.406
23,AAAGATTC,0.196
24,AGGAAACC,-0.0996
25,TCATTCCA,-0.147

row,Sequence,PBM E-score
1,ACCATTGA,0.0496
2,CTCGAACA,0.112
3,ACACACAT,0.379
4,ATTACATC,0.445
5,CCTTTACG,0.223
6,AATATACA,0.34
7,CACGTGAA,0.108
8,CTTGTATC,0.264
9,CTTAACAC,0.419
10,AGGCCTTC,-0.156
11,ACCTATGC,-0.0222
12,TAGCTCAA,-0.0444
13,ACATAACA,0.434
14,AGACTAAA,-0.0357
15,CATTACGC,0.321
16,CGTAATTA,0.389
17,AGTGTAAA,0.38
18,CAATTACA,0.445
19,ACACGCGT,0.43
20,AACACAAC,0.409
21,CCTCTCAC,-0.127
22,ATACCTGG,-0.252
23,ATGCACAC,0.106
24,GTTCTACA,0.29
25,CTATAACA,0.335

row,Sequence,PBM E-score
1,AGGGGCCG,-0.365
2,ATACATAT,0.393
3,CCTGGACC,-0.0273
4,TATACAGA,0.251
5,GCAAAACC,-0.272
6,ACCAGCAC,-0.0704
7,CACGGTGA,0.155
8,CACATGAG,0.0365
9,GAGTTAGA,-0.0875
10,CAGTAATG,0.167
11,GCTCAGAA,-0.0102
12,ACACGGGA,0.371
13,AGAATCTC,-0.015
14,ATTACAGC,0.141
15,ACCTGAGT,0.0645
16,CCGCGATC,-0.238
17,CTACATAA,0.317
18,AAATGCTG,0.229
19,ATCCCTAG,-0.00744
20,AACACCGA,0.193
21,ATAACATG,0.452
22,CGCTCTTA,0.0692
23,CATGTAGA,0.472
24,TCTTGTCA,0.219
25,CAGCATCC,-0.176

row,Sequence,PBM E-score
1,ATGTTATC,0.401
2,TGTATACA,0.428
3,AATCTGAA,0.102
4,CTACGTTA,0.316
5,CCATTACA,0.435
6,ACGTCTGC,-0.182
7,CAGTACAG,0.0351
8,AACCCTGG,-0.204
9,AATACGCA,0.385
10,AATGTTAA,0.364
11,CGTGTTAG,0.431
12,CCATTAAG,-0.0773
13,TAAATGTA,0.38
14,GCCAGGAC,-0.269
15,AGGAAAGG,-0.238
16,ACACGGAA,0.376
17,ACGTATTA,0.345
18,CATAACAG,0.174
19,ACGACCCA,-0.0906
20,GTTATGAA,0.186
21,ACTTTGGA,0.136
22,GATACACA,0.214
23,CCCCTTCA,-0.233
24,GTGAAATA,0.185
25,AAACGCTC,-0.144

row,Sequence,PBM E-score
1,GCAGCTCA,-0.181
2,GTACATAC,0.362
3,ACCACGTA,0.254
4,TCGCTTAA,0.0673
5,TCTTTACA,0.445
6,GGTGCTCA,-0.179
7,CTATGTGA,0.172
8,AACGATCT,-0.0798
9,GAACACGC,0.299
10,ACAACATG,0.451
11,GGATCCAA,-0.0601
12,ATTATGTA,0.415
13,GTTGAGCA,0.111
14,GCCAGACA,-0.163
15,AAACCACC,-0.166
16,CACACAAG,0.248
17,CCACGGTA,-0.0423
18,ACTCTCCT,-0.223
19,ACTAACAA,0.253
20,GTTGTAGA,0.325
21,ACACGCGC,0.304
22,AACCTAGA,-0.109
23,CTCTGCCA,-0.219
